Assay in all cases: NCI-60 one-dose screen, 48 h (100 = growth as untreated, 0 = no growth, -100 = all killed)
Holding throughout (conditions): 10 µM

Assay [1] relates to NCI-H23 lung.
In assay [2] the test system is NCI-H226 lung.
Assay [3] has as its system NCI-H322M lung.
In assay [4] the test system is HOP-62 NSCLC.
Assay [5] concerns NCI-H460 lung.
Assay [6] has as its system HOP-92 NSCLC.
The subject of assay [7] is NCI-H522 lung.
Assay [8] has as its system A549/ATCC NSCLC.
Assay [9] has as its system 786-0 renal.
Assay [10] has as its system COLO 205 colon.
Assay [11] has as its system DU-145 prostate.
Assay [12] deals with K-562 leukemia.
For assay [13], the system named is MALME-3M melanoma.
The subject of assay [14] is MDA-MB-231 breast.
The subject of assay [15] is RXF 393 renal.
Assay [16] has as its system SF-268 CNS.
Assay [17] has as its system SF-295 CNS.
The subject of assay [18] is SF-539 CNS.
The test system of assay [19] is UACC-257 melanoma.
For assay [20], the system named is M14 melanoma.

This is part of a sample that, as a whole, favours compounds with a hit. Of some 83,000 tested, about 20% had one in any assay.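 96-well plates, one dose, 48 hours. Percent growth reported; active if below 10.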 Unmarked numbers belong to inactive results. Activity calls are given as the source filed them.

`COc1cc(CSc2nc3ccc(Cl)cc3c(=O)n2Cc2ccccc2)cc(OC)c1OC`: the growth in assay [1] is 25%; in assay [2] it was 47.9%; in [3], 47.5%; in assay [4], 37.7%; in assay [5], 20.5%; in assay [6], 71.3%. Besides, the growth is -0.0842% (active) in [7]; 42.2% in [8]; 43.4% in assay [9]; -37.8% (active) in [10]; 40.8% in assay [11]; 12.9% in assay [12]. Further, the growth in assay [13] is 38.9%; in assay [14], 38.8%; in [15] it was 13.1%; in assay [16], 41%; in [17], 28.9%; in [18], 5.82% (active). In addition, the figures for the growth in [19] and in assay [20] were 46.5% and 35.4%, respectively.
For the compound `Cc1ccc(C(=O)O)c(N)c1C`, the growth in assay [1] is 94.4%; in assay [2], 98.6%; in assay [3] it was 96.1%; in assay [4], 90.2%; in assay [5] it was 108%; in assay [6], 98.8%. The growth in [7] is 87.3%; in assay [8], 111%; in [9], 103%; in [10] it was 117%; in [11], 101%; in assay [12], 92.1%. Further, the growth in assay [13] is 85.7%; in assay [14], 118%; in assay [15], 111%; in [16] it was 95.9%; in assay [17], 92.6%; in assay [18] it was 103%. Also, the figures for the growth in assay [19] and in assay [20] were 108% and 96.4%, respectively.
For the compound `Cc1cccc2c1O/C(=C\c1ncc([N+](=O)[O-])n1C)C2=O`, the growth was -13.7% (active) in [1]; -25% (active) in assay [2]; -17.9% (active) in assay [3]; -33.5% (active) in assay [4]; -29.1% (active) in [5]; -32.6% (active) in assay [6]. Moreover, the growth was -55.8% (active) in assay [7]; -25.7% (active) in assay [8]; -28.5% (active) in assay [9]; -52.3% (active) in assay [10]; -29.7% (active) in assay [11]; 0.421% (active) in assay [12]. For the same compound, the growth was -51.5% (active) in assay [13]; -7.78% (active) in assay [14]; -63.7% (active) in [15]; -26.4% (active) in assay [16]; -15.2% (active) in [17]; -61% (active) in assay [18]. Also, the growth in [19] was -40.8% (active); in assay [20] it was -49.2% (active).
On to `COc1ccc(S(=O)(=O)Nc2ccc(OCc3nnc(-c4ccc(Cl)cc4)o3)c(F)c2)cc1`, for which the growth is 43.4% in [1]; 59.8% in assay [2]; 80.2% in [3]; 74.4% in [4]; 59.4% in assay [5]; 60.6% in assay [6]. The growth was 43.4% in assay [7]; 47.4% in assay [8]; 67.8% in assay [9]; 89.2% in [10]; 76.7% in assay [11]; 43.2% in assay [12]. Besides, the growth was 67.8% in [13]; 54.6% in assay [14]; 63.1% in assay [15]; 59.9% in assay [16]; 43.8% in [17]; 70.5% in assay [18]. In addition, the growth was 23.3% in assay [19] and 78% in assay [20].
As to `Cc1ccc(C)c(S(=O)(=O)NC2c3ccccc3Oc3ccccc32)c1`, the growth was 98% in assay [1]; 90.3% in assay [2]; 88.3% in assay [3]; 96.1% in assay [4]; 105% in [5]; 59.6% in [6]. In addition, the growth is 31.6% in [7]; 96.7% in assay [8]; 88% in assay [9]; 99.2% in assay [10]; 112% in [11]; 90% in assay [12]. The growth is 93.2% in assay [13]; 95.2% in [14]; 91.3% in [15]; 95% in [16]; 98.1% in [17]; 97.3% in assay [18]. Besides, the growth in assay [19] was 109%; in assay [20], 101%.
Consider `Nc1ncc(-c2ccc(C(F)(F)F)cc2)c(NC2CCCCCC2)n1`, for which the growth in assay [1] is 11.9%; in assay [2], 39.6%; in [3], 66.7%; in assay [4], 57.7%; in [5], 44.9%; in assay [6], -12.1% (active). The growth in assay [7] was -6.45% (active); in [8], 18.6%; in assay [9], 51.3%; in [10], 38.5%; in [11] it was 64.2%; in assay [12], 16.2%. In addition, the growth in [13] is -21.4% (active); in assay [14] it was 65.1%; in [15], 50.3%; in assay [16], 56.1%; in assay [17], -20.9% (active); in assay [18], 65.2%. Also, the values for the growth in assay [19] and in assay [20] were -13.5% (active) and 27.8%, respectively.
As for `O=c1cc(CSc2nnc(-c3ccccc3)n2-c2ccc(F)cc2)c2ccc3ccccc3c2o1`, the growth in assay [1] is 83.6%; in assay [2] it was 81.4%; in [3] it was 91.8%; in [4] it was 92.8%; in assay [5], 100%; in assay [6] it was 83.5%. Also, the growth in assay [7] is 74.1%; in [8] it was 99.2%; in assay [9], 102%; in [10], 91.3%; in assay [11], 109%; in [12], 82.9%. Also, the growth in assay [13] is 97%; in assay [14], 91.1%; in assay [15], 108%; in assay [16], 93.8%; in assay [17], 95.9%; in assay [18], 98.7%. Moreover, the growth in assay [19] is 103%; in assay [20] it was 102%.

These data come from PubChem BioAssay (NCI).
